Test results published in ChEMBL document CHEMBL4888484, “Replenishing the malaria drug discovery pipeline: Screening and hit evaluation of the MMV Hit Generation Library 1 (HGL1) against asexual blood stage Plasmodium falciparum ,using a nano luciferase reporter read-out” (2022).
Hit rate of the full screen: of about 4,800 compounds, about 420 (8.8%) showed an effect of 50% or more. This excerpt belongs to a sample that is enriched for strong results.

system: Plasmodium falciparum; assay: Confirmatory screen in NF54 nanoGlo assay, in single point, at 2uM, 72h; format: functional, Erythrocyte; settings: timepoint 72 hour

Row | Structure (SMILES) | % Inhibition [%]
1 | CCC(=O)Nc1nc2c(OC)cc(NS(=O)(=O)c3c(C)noc3C)cc2s1 | -4
2 | Cc1nc2ccccc2n1C(=O)c1sc2ccccc2c1Cl | -1
3 | C[C@H]1CN(Cc2cc3c(cc2Br)OCO3)CCN1S(C)(=O)=O | -2
4 | Cc1c(C)n(CC(O)CNC(C)c2ccccc2)c2c(Cl)cccc12 (stereo unspecified) | 64
5 | CCc1ncoc1C(=O)NCC(F)(F)c1cc(F)cc(F)c1 | -10
6 | O=S(=O)(NC1CCCCC1)c1ccc(Cl)c(S(=O)(=O)NC2CCCCC2)c1 | 0
7 | Cc1cccc(NS(=O)(=O)c2ccc3c(c2)Cc2cc(S(=O)(=O)Nc4cccc(C)c4)ccc2-3)c1 | 10
8 | O=C1C2C3C=CC(C3=C(c3ccccc3)c3ccccc3)C2C(=O)N1CCO (stereo unspecified) | -5
9 | COc1ccc(CNC(=O)Cn2c(=O)n(Cc3cccc(OC)c3)c(=O)c3sccc32)cc1 | 1
10 | COC(=O)COc1nonc1-c1ccccc1 | 7
11 | Cc1cc(=O)n(CC(=O)N2CCC(C)CC2)c(-c2ccc(F)cc2)n1 | -4
12 | COCCNc1nc(-c2ccccc2OC)c2c(N)n(-c3ccc(F)cc3)nc2n1 | -6
13 | COc1ccc(C(=O)N(C(=O)c2ccc(OC)cc2)c2c3c(nc4ccccc24)CCCC3)cc1 | 72
14 | FC(F)(F)c1cnc(N2CCOC3(CCOCC3)CC2)s1 | -2
15 | Nc1nccnc1C(=O)NCc1ccc(Cn2ccnc2)cc1 | -5
16 | CC(CC1OCC(C[N+]2(Cc3ccccc3)CCCCC2)O1)CC(C)(C)C (stereo unspecified) | 57
17 | COc1nc(NC2CCS(=O)(=O)CC2)ncc1F | 75
18 | CCn1cc(C)c(C(=O)O)c1CC(=O)NCc1ccc(F)cc1 | -12
19 | C[C@H]1CS(=O)(=O)C[C@H]1NC(=O)Nc1ccc2ccoc2c1 | -5
20 | Cc1ccccc1Cn1nc2ccc(S(=O)(=O)N3CCOCC3)cn2c1=O | 4
21 | Cc1nc(Nc2ccc(F)cc2)nc2c1ncn2-c1ccc(F)cc1 | -18
22 | COc1ccc(CC2C(O)C(Cc3ccc(OC)cc3)C3CCC2N3C)cc1 (stereo unspecified) | 7
23 | CCC[C@H](NC(=O)c1ccc(Cl)o1)c1nnn[nH]1 | 6
24 | Cc1cc(NCCc2nccn2C)ncn1 | -15
25 | CN(C)Cc1cn(C[C@H]2C[C@@H](NC(=O)Nc3ccc4c(c3)OCCO4)[C@H](O)[C@@H]2O)nn1 | 0
26 | NC(=O)C1CCN(C(=O)Nc2nc(C(F)(F)F)cs2)CC1 | 5

Row | Structure (SMILES) | % Inhibition [%]
27 | CCn1ccc([C@H](C)NC(=O)c2cc(C)c(C)s2)n1 | -6
28 | C[C@H]1CNCCN1C(=O)c1coc2ccccc12 | -4
29 | COc1ccc(CNc2nc(-c3nnc(-c4ccccc4)o3)nc3ccccc23)cc1 | 55
30 | O=C(c1cc2c(s1)CCCC2)N1CCC[C@H](c2nnc3ccccn23)C1 | -17
31 | COc1ccccc1CN(C(=O)c1ccc(C)cc1)c1ccc(CC(=O)NCCN2CCCCC2)cc1 | 39
32 | C[C@](O)(CNC(=O)Cn1nc2ccccn2c1=O)c1cccs1 | -1
33 | CC(C)(C)OC(=O)N1CCN(C[C@H]2CN(c3ccc(F)cc3)C(=O)O2)CC1 | -11
34 | O=C(Cn1ccnc1)N1CCCCCC1CC(O)c1ccccc1 (stereo unspecified) | 0
35 | CC1=N[C@H](N2CCN(c3ccccc3)CC2)NC(O)=C1 | -12
36 | CCc1nc(C)nc(N2CCN(C[C@H](O)COc3ccccc3C)CC2)c1Cc1cccc(C)c1 | 7
37 | O=C(Nc1onc2c1CCC2)c1ccc2ccccc2c1 | 45
38 | FC(F)Oc1ccc(-c2c[n+](-c3cccc(C(F)(F)F)c3)c3n2CCCCC3)cc1 | 44
39 | O=C(c1ccc(O)cc1)C1CCN(C[C@H](O)C(F)(F)F)CC1 | 5
40 | Clc1cc(CNCCc2ccccc2)ccc1OCc1ccccc1 | -6
41 | c1ccc2oc(-c3ccnc4nncn34)cc2c1 | -7
42 | COc1ccc(Cn2nc(C)n(-c3cccc(F)c3)c2=O)cc1 | -1
43 | O=C(Cc1ccccc1)Nc1cccc2c1C(=O)N(c1ccccc1)C2=O | -14
44 | COc1cccc(NC(=O)Cn2c(=O)n(C)c(=O)c3sc(N4CCCC4)nc32)c1 | 0
45 | CCCN(CCC)CCN1C(=O)[C@@H]2C(C(=O)Nc3cc(Cl)cc(Cl)c3)[C@@H]3C=C[C@]2(O3)C1C(=O)NC1CCCCC1 (stereo partly specified) | -3
46 | O=C(NCc1ccco1)c1cc2c(Cl)ccc3c2n1CCO3 | -1
47 | O=C(Cc1ccc(N(Cc2cccc(F)c2)C(=O)C2CCCC2)cc1)NCCN1CCCCC1 | 54
48 | COc1c(Cl)cc(Cl)cc1CNC(C)C | 4
49 | O=C(O)COc1ccccc1[C@H]1CC(O)=Nc2cccc3c2c1cn3Cc1cccc(F)c1 | 1
50 | Cn1c(-c2ccccc2)cn2cc(-c3ccc(F)cc3)nc12 | 1
51 | CC(=O)Nc1ncc(Br)cc1C | 3
52 | Cc1ccc(-c2ccnc3c(C(=O)NC4CC4)cnn23)cc1C | -2

Row | Structure (SMILES) | % Inhibition [%]
53 | O=c1c2ccccc2nc2cc(-c3ccc(O)cc3)c(-c3ccccc3)nn12 | 53
54 | CC1(C)NC(=O)CC[C@@H]1NC1CC(c2cccc(F)c2)C1 (stereo partly specified) | 5
55 | Cc1ccsc1NC(=O)OC(C)(C)C | 1
56 | O=S(=O)(Cc1cc(Cl)cc(Cl)c1)NCCCCn1ccnc1 | -6
57 | O=C(Cc1cc(F)c(F)cc1F)N1CCOC[C@H]1c1ncon1 | -3
58 | Cc1ccc(/N=C(\N)C(Cl)(Cl)Cl)c(C)c1 | -2
59 | CC(=O)N1CCc2cc(-c3ccc(C(=O)NCCC(C)C)cc3)ccc21 | 2
60 | CNC(=O)COc1c(Cl)ccc(Cl)c1Br | 0
61 | COC(=O)c1ccc(C)c(NC(=O)c2ocnc2C2CC2)c1 | 2
62 | CC(C)N(C)CC1CCN(C(=O)c2cc(-c3ccccc3)c(N3CCOCC3)s2)CC1 | -4
63 | CNC(=O)c1cc(NS(=O)(=O)N2CCCCCC2)ccc1F | -8
64 | CC(C)c1cc(=O)[nH]c(-n2nc(C3CC3)cc2NC(=O)c2ccc(F)cc2)n1 | 93
65 | COc1ncccc1CNC(=O)[C@@H]1CCN(c2cc(C)cc(C)c2)C1=O | 3
66 | COc1ccc(-c2cc3c(N4CCN(C)CC4)nccn3n2)cc1OC | 1
67 | O=C(COCC(=O)Nc1cccc(Cl)c1Cl)NCCC1=CCCCC1 | -3
68 | Cc1oc(=S)n2c1C[C@@H](c1ccccc1)N(Cc1ccccc1)C2 | -15
69 | O=C(N[C@@H]1CN(Cc2ccccn2)CCC[C@H]1O)c1ccc(OCc2ccccc2)cc1 | 30
70 | C1CCC(Nc2nc3nonc3nc2N2CCCCC2)CC1 | 1
71 | COc1ccc2c(O)cc(-c3ccccc3)nc2c1 | -2
72 | O=c1[nH]c2ccccc2c(NCc2ccccc2)c1N1CCN(c2ccccc2)CC1 | 5
73 | C[C@H](N)c1ccc(Nc2ncc3cc(-c4ccncc4)ccc3n2)cc1 | 93
74 | CCOC[C@@H](O)CN(Cc1c(-c2ccccc2)noc1N1CCC(C)CC1)CC1CC1 | -7
75 | CCOC(=O)C(Nc1cccc(NC(C(=O)OCC)C(=O)OCC)c1)C(=O)OCC | -16
76 | CC(C)(C)OC(=O)NCC1CCCCC1C(F)(F)F (stereo unspecified) | 0
77 | O=C(COc1ccccc1)Nc1ccc2c(c1)C(O)=Nc1cccnc1O2 | 58
78 | O=C1CN(C(=O)Cc2c(F)cccc2Cl)C2(CCCC2)CN1 | -11

Row | Structure (SMILES) | % Inhibition [%]
79 | CC(C)(C)c1ccc(NC(=O)c2ccnnc2)c(O)c1 | -8
80 | COc1cc(NC(=O)c2cc(-c3cccc4ccccc34)[nH]n2)cc(OC)c1OC | 10
81 | Cc1cc(C(=O)NCCCn2cccn2)nc(N2CCOCC2)n1 | 0
82 | NC(=O)CN1CCC2(CC1)NC(c1ccc(OC(F)(F)F)cc1)=NO2 | 0
83 | C[N+]12CCCCC1C(OC(=O)C1(c3ccccc3)CCCC1)CCC2 (stereo unspecified) | 96
84 | O=C(Nc1ccc(C2(c3ccc(NC(=O)c4ccc(F)cc4)cc3)c3ccccc3C(=O)c3ccccc32)cc1)c1ccc(F)cc1 | 67
85 | CC(C)(C)c1nc(CNc2ccc(S(=O)(=O)CCO)cc2)no1 | -9
86 | CCc1cccc(NC(=O)N2CCN(C3=CC4=NC[C@H](C)N4C=N3)CC2)c1 | 46
87 | O=C1CCN(C(=O)C2(c3cccc(Cl)c3)CCCC2)CCN1 | 2
88 | COc1ccc2cc3n(c2c1)C[C@](C(=O)NC1CCCCCC1)(c1ccccc1)N(Cc1ccccc1F)C3=O | -17
89 | COc1ccc(-c2nccn3cc(C(=O)NCC(C)C)nc23)cc1 | -2
90 | CN(Cc1cc(C(F)(F)F)ccc1Cl)[C@H]1CCc2nn(C)c(=O)n2CC1 | -8
91 | Cc1c(NC(=O)CC(C)(C)CC(=O)N2CCN(c3ccccc3F)CC2)c(=O)n(-c2ccccc2)n1C | 2
92 | COc1ccccc1C(=O)NC1=NN2C(=NC(c3ccc(Cl)cc3)=C[C@H]2c2ccc(Cl)cc2)N1 | 94
93 | COc1ccc(C2CC(c3ccccc3)N(C(C)=O)c3ncnn32)cc1 (stereo unspecified) | -9
94 | CN(C)c1nc(CN2CCC[C@H](c3n[nH]c(-c4ccccc4)n3)C2)ns1 | -1
95 | COc1ccc(CCNC(=O)c2cc3c(=O)[nH]c(C)cn3n2)cc1OC | 67
96 | Oc1c(-n2cncn2)cnc2ncnn12 | -7
97 | CCN(C)C1(CNC(=O)c2ccc(-c3cc(F)ccc3O)cc2)CCCC1 | 26
98 | O=c1cc(COc2ccc(F)c(F)c2)nc2sccn12 | 3
99 | Cc1nc(Cn2nnc(NC(=O)c3cccc(F)c3)c2C)no1 | 1
100 | COc1ccccc1-n1cnc2cc(C(=O)N3CCCC3)ccc2c1=O | -4
101 | O=C(NCc1cc(F)cc(F)c1)c1csc(C(=O)NC2CC2)n1 | -6
